According to the supplement of paper PMC6331611:
± gives the standard deviation of the averaged measurements. Whole data set: some 1,600 compounds, median “normalized intracellular growth (luminescence, IQM-normalized) in RAW264.7 macrophages” near 1, cut for the lowest 2% near 0.43. Many of the other results were omitted from the sample, so the lowest values are more common in it than they were.

Test system: Salmonella enterica serovar Typhimurium SL1344
Experiment: normalized intracellular growth (luminescence, IQM-normalized) in RAW264.7 macrophages (fraction of plate interquartile mean); higher = more bacterial growth (less inhibition)
Conditions: 10 µM

O=c1[nH]c(=O)c2ccccc2o1
normalized intracellular growth (time point: T3 (3 h)): 0.963 ± 0.026
normalized intracellular growth (time point: Tfinal (~6 h)): 1.02 ± 0.078

CC(=O)NCCCCCC(=O)O
normalized intracellular growth (time point: T3 (3 h)): 0.997 ± 0.019
normalized intracellular growth (time point: Tfinal (~6 h)): 1.02 ± 0.17

O=C1C2CC3CC1CC(O)(C3)C2
normalized intracellular growth (time point: T3 (3 h)): 1 ± 0.017
normalized intracellular growth (time point: Tfinal (~6 h)): 1.06 ± 0.065

Cc1c(C)c2c(c(C)c1O)CCC(C)(CCCC(C)CCCC(C)CCCC(C)C)O2 (stereo not drawn) [alpha-TOCHOPHEROL]
normalized intracellular growth (time point: T3 (3 h)): 0.999 ± 0.14
normalized intracellular growth (time point: Tfinal (~6 h)): 1.1 ± 0.13

NCCC[C@H](N)C(=O)O
normalized intracellular growth (time point: T3 (3 h)): 0.972 ± 0.048
normalized intracellular growth (time point: Tfinal (~6 h)): 0.966 ± 0.13

O=C1/C(=C/c2cccs2)CCC/C1=C\c1cccs1
normalized intracellular growth (time point: T3 (3 h)): 0.973 ± 0.059
normalized intracellular growth (time point: Tfinal (~6 h)): 1.06 ± 0.036

O=S(=O)(O)CCSSCCS(=O)(=O)O
normalized intracellular growth (time point: T3 (3 h)): 1.02 ± 0.061
normalized intracellular growth (time point: Tfinal (~6 h)): 0.986 ± 0.18

CN1CCN(c2c(F)cc3c(=O)c(C(=O)O)cn4c3c2SCC4)CC1
normalized intracellular growth (time point: T3 (3 h)): 0.982 ± 0.061
normalized intracellular growth (time point: Tfinal (~6 h)): 0.095 ± 0.094

CS(=O)(=O)c1ccc([C@@H](O)[C@@H](CF)NC(=O)C(Cl)Cl)cc1
normalized intracellular growth (time point: T3 (3 h)): 1.27 ± 0.096
normalized intracellular growth (time point: Tfinal (~6 h)): 0.22 ± 0.17

CCCCCN(C)CCC(O)(P(=O)(O)O)P(=O)(O)O
normalized intracellular growth (time point: T3 (3 h)): 0.886 ± 0.014
normalized intracellular growth (time point: Tfinal (~6 h)): 0.0897 ± 0.012

CN(C)c1cc(NC(=O)CNC(C)(C)C)c(O)c2c1C[C@H]1C[C@H]3[C@H](N(C)C)C(O)=C(C(N)=O)C(=O)[C@@]3(O)C(O)=C1C2=O
normalized intracellular growth (time point: T3 (3 h)): 1.01 ± 0.05
normalized intracellular growth (time point: Tfinal (~6 h)): 1.02 ± 0.18

CCCCCCOC(=O)NC(=N)c1ccc(NCc2nc3cc(C(=O)N(CCC(=O)OCC)c4ccccn4)ccc3n2C)cc1
normalized intracellular growth (time point: T3 (3 h)): 1.02 ± 0.01
normalized intracellular growth (time point: Tfinal (~6 h)): 0.97 ± 0.034

CS(=O)(=O)c1ccc([C@@H](O)[C@@H](CO)NC(=O)C(Cl)Cl)cc1
normalized intracellular growth (time point: T3 (3 h)): 0.925 ± 0.07
normalized intracellular growth (time point: Tfinal (~6 h)): 0.767 ± 0.047

OC[C@@H](O)[C@@H](O)CO
normalized intracellular growth (time point: T3 (3 h)): 0.947 ± 0.1
normalized intracellular growth (time point: Tfinal (~6 h)): 1.08 ± 0.11

O=C1OC2(c3ccc(O)cc3Oc3cc(O)ccc32)c2ccccc21
normalized intracellular growth (time point: T3 (3 h)): 1.02 ± 0.069
normalized intracellular growth (time point: Tfinal (~6 h)): 0.891 ± 0.079

CCCNC(C)(C)COC(=O)c1ccccc1
normalized intracellular growth (time point: T3 (3 h)): 0.828 ± 0.083
normalized intracellular growth (time point: Tfinal (~6 h)): 0.1174 ± 0.0011

C=CCCCCCCCCC(=O)[O-].C=CCCCCCCCCC(=O)[O-].[Zn+2]
normalized intracellular growth (time point: T3 (3 h)): 1 ± 0.048
normalized intracellular growth (time point: Tfinal (~6 h)): 0.832 ± 0.1

NCc1ccc(S(N)(=O)=O)cc1
normalized intracellular growth (time point: T3 (3 h)): 0.686 ± 0.071
normalized intracellular growth (time point: Tfinal (~6 h)): 0.0766 ± 0.0043

NC(=O)c1ccc([N+](=O)[O-])cc1Cl
normalized intracellular growth (time point: T3 (3 h)): 1.06 ± 0.052
normalized intracellular growth (time point: Tfinal (~6 h)): 1.18 ± 0.017

Nc1ccn([C@@H]2O[C@H](CO)[C@@H](O)[C@@H]2O)c(=O)n1
normalized intracellular growth (time point: T3 (3 h)): 0.9664 ± 0.0095
normalized intracellular growth (time point: Tfinal (~6 h)): 0.997 ± 0.037

CO/N=C1\C[C@]2(C[C@@H]3C[C@@H](C/C=C(\C)C[C@@H](C)/C=C/C=C4\CO[C@@H]5[C@H](O)C(C)=C[C@@H](C(=O)O3)[C@]45O)O2)O[C@H](/C(C)=C/C(C)C)[C@H]1C
normalized intracellular growth (time point: T3 (3 h)): 0.979 ± 0.022
normalized intracellular growth (time point: Tfinal (~6 h)): 0.831 ± 0.033

CCn1cc(C(=O)O)c(=O)c2cc(F)c(N3CCN(C)CC3)cc21
normalized intracellular growth (time point: T3 (3 h)): 1.11 ± 0.11
normalized intracellular growth (time point: Tfinal (~6 h)): 0.012 ± 0.0031

C=C1c2c(Cl)ccc(O)c2C(=O)C2=C(O)[C@]3(O)C(=O)C(C(N)=O)=C(O)[C@@H](N(C)C)[C@@H]3[C@@H](O)[C@H]12.O=C(O)c1cc(S(=O)(=O)O)ccc1O
normalized intracellular growth (time point: T3 (3 h)): 1.01 ± 0.065
normalized intracellular growth (time point: Tfinal (~6 h)): 0.0256 ± 0.0064

CCC/C=C\C=C/C(=O)N[C@@H](CC(N)=O)C(=O)NC(CC(N)=O)C(=O)N[C@@H](C(=O)N[C@H](CCCN)C(=O)N[C@@H](C(=O)N[C@@H](C(=O)N[C@@H](C(=O)N[C@H](C(=O)N[C@@H](Cc1ccccc1)C(=O)N[C@H](CCCN)C(=O)NC(C(=O)N[C@H](C(=O)NC(C(=O)NCC(=O)N[C@@H](CC(C)C)C(=O)N[C@H](C)C(=O)NC(C(=O)O)C1CCC(O)C(Cl)C1)C1CCC(O)CC1)[C@H](C)O)C1CCC(O)CC1)[C@H](C)O)C1CCC(O)CC1)C1CCC(O)CC1)[C@H](C)O)C1CCC(O)CC1 (stereo partly drawn) [RAMOPLANIN [A2 shown; 2mM]]
normalized intracellular growth (time point: T3 (3 h)): 0.984 ± 0.051
normalized intracellular growth (time point: Tfinal (~6 h)): 1.17 ± 0.15

NS(=O)(=O)c1ccc(C(=O)O)cc1
normalized intracellular growth (time point: T3 (3 h)): 1.006 ± 0.0098
normalized intracellular growth (time point: Tfinal (~6 h)): 0.964 ± 0.076

CN(C)[C@@H]1C(O)=C(C(=O)NCN2CCCC2)C(=O)[C@@]2(O)C(O)=C3C(=O)c4c(O)cccc4[C@@](C)(O)[C@H]3C[C@@H]12
normalized intracellular growth (time point: T3 (3 h)): 0.973 ± 0.013
normalized intracellular growth (time point: Tfinal (~6 h)): 0.683 ± 0.41

O=c1[nH]cnc2c1ncn2[C@@H]1O[C@H](CO)[C@@H](O)[C@H]1O
normalized intracellular growth (time point: T3 (3 h)): 0.917 ± 0.048
normalized intracellular growth (time point: Tfinal (~6 h)): 0.976 ± 0.13

Cc1cc2nc3c(=O)[nH]c(=O)nc-3n(CC(O)C(O)C(O)COP(=O)(O)O)c2cc1C (stereo not given)
normalized intracellular growth (time point: T3 (3 h)): 0.886 ± 0.064
normalized intracellular growth (time point: Tfinal (~6 h)): 1.08 ± 0.19

O=C(OOC(=O)c1ccccc1)c1ccccc1
normalized intracellular growth (time point: T3 (3 h)): 1 ± 0.017
normalized intracellular growth (time point: Tfinal (~6 h)): 1.05 ± 0.037

C=C1c2cccc(O)c2C(=O)C2=C(O)[C@]3(O)C(=O)C(C(N)=O)=C(O)[C@@H](N(C)C)[C@@H]3[C@@H](O)[C@H]12
normalized intracellular growth (time point: T3 (3 h)): 0.979 ± 0.029
normalized intracellular growth (time point: Tfinal (~6 h)): 0.103 ± 0.039

CC(C)NC(=N)NC(=N)Nc1ccc(Cl)cc1
normalized intracellular growth (time point: T3 (3 h)): 0.664 ± 0.018
normalized intracellular growth (time point: Tfinal (~6 h)): 0.164 ± 0.01

CC1=CC(=O)NS(=O)(=O)O1
normalized intracellular growth (time point: T3 (3 h)): 1.06 ± 0.077
normalized intracellular growth (time point: Tfinal (~6 h)): 1.04 ± 0.089

CC1=C(C/C=C(\C)CCC[C@H](C)CCC[C@H](C)CCCC(C)C)C(=O)c2ccccc2C1=O
normalized intracellular growth (time point: T3 (3 h)): 0.968 ± 0.067
normalized intracellular growth (time point: Tfinal (~6 h)): 1.08 ± 0.064

CCCCCCCCCCCCCCCC(=O)OC[C@@H](NC(=O)C(Cl)Cl)[C@H](O)c1ccc([N+](=O)[O-])cc1
normalized intracellular growth (time point: T3 (3 h)): 1.04 ± 0.037
normalized intracellular growth (time point: Tfinal (~6 h)): 0.822 ± 0.14

CN(C)[C@@H]1C(O)=C(C(N)=O)C(=O)[C@@]2(O)C(O)=C3C(=O)c4c(O)cccc4[C@@](C)(O)[C@H]3[C@H](O)[C@@H]12
normalized intracellular growth (time point: T3 (3 h)): 1.01 ± 0.074
normalized intracellular growth (time point: Tfinal (~6 h)): 0.0331 ± 0.014

Nc1ncnc(Nc2ccc(Cl)cc2)n1
normalized intracellular growth (time point: T3 (3 h)): 1.1 ± 0.074
normalized intracellular growth (time point: Tfinal (~6 h)): 0.945 ± 0.42

COc1cc(Cc2cnc(N)nc2N)cc(OC)c1OC
normalized intracellular growth (time point: T3 (3 h)): 0.563 ± 0.068
normalized intracellular growth (time point: Tfinal (~6 h)): 0.155 ± 0.025

Cc1nc(C)c(Cl)c(O)c1Cl
normalized intracellular growth (time point: T3 (3 h)): 0.942 ± 0.035
normalized intracellular growth (time point: Tfinal (~6 h)): 1.16 ± 0.1

COC(=O)/C=C/C(=O)OC
normalized intracellular growth (time point: T3 (3 h)): 0.935 ± 0.047
normalized intracellular growth (time point: Tfinal (~6 h)): 0.937 ± 0.028

CC(=O)Nc1ccc(S(=O)(=O)c2ccc(NC(C)=O)cc2)cc1
normalized intracellular growth (time point: T3 (3 h)): 1.01 ± 0.04
normalized intracellular growth (time point: Tfinal (~6 h)): 0.912 ± 0.062
